Measured values reported in publication PMC11062922 (Nature Chemical Biology, 2023).
Read-outs that look alike come from different tables or passages of the source.

Columns and labels:
[1] = tested on: MAP3K4; design: species or system human, MV4-11 + K-562 + COLO205 + SK-N-BE2 + OVCAR-8; conditions: read-out: apparent Kd, n = 1
[2] = tested on: WEE1; design: species or system human, MV4-11 + K-562 + COLO205 + SK-N-BE2 + OVCAR-8; conditions: read-out: apparent Kd, n = 1
[3] = tested on: ERN2; design: species or system human, MV4-11 + K-562 + COLO205 + SK-N-BE2 + OVCAR-8; conditions: read-out: apparent Kd, n = 1
[4] = tested on: CAMK2G; design: species or system human, MV4-11 + K-562 + COLO205 + SK-N-BE2 + OVCAR-8; conditions: read-out: apparent Kd, compound concentrations: 100 nM and 1000 nM (sheet 'Samples'), n = 1
[5] = tested on: CDK1_CycB1; conditions: Highest Assay Concentration (M): 9.9999999999999995E-7
[6] = tested on: CK2alpha1; conditions: Highest Assay Concentration (M): 9.9999999999999995E-7
[7] = tested on: RIPK3; design: species or system human, MV4-11 + K-562 + COLO205 + SK-N-BE2 + OVCAR-8; conditions: read-out: apparent Kd, n = 1
[8] = tested on: CDK13; design: species or system human, MV4-11 + K-562 + COLO205 + SK-N-BE2 + OVCAR-8; conditions: read-out: apparent Kd, compound concentrations: 100 nM and 1000 nM (sheet 'Samples'), n = 1
[9] = tested on: ILK; design: species or system human, MV4-11 + K-562 + COLO205 + SK-N-BE2 + OVCAR-8; conditions: read-out: apparent Kd; compound concentrations: 100 nM and 1000 nM (sheet 'Samples'), CATDS: 0.188303369583949; n = 1
[10] = tested on: DDR2; design: species or system human, MV4-11 + K-562 + COLO205 + SK-N-BE2 + OVCAR-8; conditions: read-out: apparent Kd, compound concentrations: 100 nM and 1000 nM (sheet 'Samples'), n = 1
[11] = tested on: LIMK1; design: species or system human, MV4-11 + K-562 + COLO205 + SK-N-BE2 + OVCAR-8; conditions: read-out: apparent Kd, compound concentrations: 100 nM and 1000 nM (sheet 'Samples'), n = 1
[12] = tested on: ACAD8; design: species or system human, MV4-11 + K-562 + COLO205 + SK-N-BE2 + OVCAR-8; conditions: read-out: apparent Kd; compound concentrations: 100 nM and 1000 nM (sheet 'Samples'), CATDS: 3.4609202589527301E-3; n = 1
[13] = tested on: BMPR2; design: species or system human, MV4-11 + K-562 + COLO205 + SK-N-BE2 + OVCAR-8; conditions: read-out: apparent Kd, compound concentrations: 100 nM and 1000 nM (sheet 'Samples'), n = 1
[14] = tested on: DCTPP1; design: species or system human, MV4-11 + K-562 + COLO205 + SK-N-BE2 + OVCAR-8; conditions: read-out: apparent Kd; compound concentrations: 100 nM and 1000 nM (sheet 'Samples'), CATDS: 4.22997641527893E-3; n = 1
[15] = tested on: MAP2K6; design: species or system human, MV4-11 + K-562 + COLO205 + SK-N-BE2 + OVCAR-8; conditions: read-out: apparent Kd; compound concentrations: 100 nM and 1000 nM (sheet 'Samples'), CATDS: 4.6544489898713796E-3; n = 1
[16] = tested on: MST1R; design: species or system human, MV4-11 + K-562 + COLO205 + SK-N-BE2 + OVCAR-8; conditions: read-out: apparent Kd, compound concentrations: 100 nM and 1000 nM (sheet 'Samples'), n = 1
[17] = tested on: NEK3; design: species or system human, MV4-11 + K-562 + COLO205 + SK-N-BE2 + OVCAR-8; conditions: read-out: apparent Kd; compound concentrations: 100 nM and 1000 nM (sheet 'Samples'), CATDS: 4.0159133314047798E-3; n = 1
[18] = tested on: TAOK3; design: species or system human, MV4-11 + K-562 + COLO205 + SK-N-BE2 + OVCAR-8; conditions: read-out: apparent Kd, compound concentrations: 100 nM and 1000 nM (sheet 'Samples'), n = 1
[19] = tested on: VDAC3; design: species or system human, MV4-11 + K-562 + COLO205 + SK-N-BE2 + OVCAR-8; conditions: read-out: apparent Kd; compound concentrations: 100 nM and 1000 nM (sheet 'Samples'), CATDS: 4.6944952504306397E-3; n = 1
[20] = compound concentrations:100 nM and 1000 nM (sheet 'Samples')

With `CNC(=O)c1ccccc1Nc1nc(Nc2ccc(N3CCOCC3)cc2)ncc1Cl.Cl` [GSK1576028A] as the molecule, how does the potency estimated from few doses [1, 20] read?
The potency estimated from few doses was 1.69 µM.

What about the potency estimated from few doses [2, 20] of the same molecule?
The potency estimated from few doses was 0.0205 µM.

Which potency estimated from few doses [3, 20] does the source give for `Cc1cccc(Nc2nc(N[C@H]3CCCC[C@H]3N)ncc2C(N)=O)c1.Cl` [GSK986310C] here?
The potency estimated from few doses was 1.4 µM.

With `CN(c1ccc(NC(=O)N2CCN(CCCN3CCOCC3)CC2)cc1)c1ccnc(Nc2ccc(CS(C)(=O)=O)cc2)n1.Cl` [GW830899A] as the molecule, how does the potency estimated from few doses ([4]; CATDS: 3.6233110942478698E-2) read?
The potency estimated from few doses was 0.457 µM.

`O=C1NC(=O)/C(=C/c2ccc3ncccc3c2)S1` [RO4603632-000] was tested. Which IC50 [5] did it give?
The IC50 was 8.37e-06 M.

What about the IC50 [6] of the same molecule?
The IC50 was 5.79e-07 M.

`Cl.NCc1ccc(-c2nc(-c3ccc(Cl)c(O)c3)c(-c3ccncc3)[nH]2)cc1` [SB-476429-A] was tested. Which potency estimated from few doses [7, 20] did it give?
The potency estimated from few doses was 1.2 µM.

For `CONC1=NC(=O)/C(=C/c2ccc3ncccc3c2)S1` [RO4613269-000], which IC50 [5] is on record?
The IC50 was 2.74e-06 M.

And the IC50 [6]?
The IC50 was 1.16e-07 M.

`Cc1cccc2c(-c3ccncn3)c(-c3ccc(F)cc3)nn12` [GW515532X] was tested. Which potency estimated from few doses ([8]; CATDS: 0.21960096407146401) did it give?
Its potency estimated from few doses is 1.8 µM.

Which potency estimated from few doses [9] does the source give for `O=C1N=C(Nc2ccccc2)S/C1=C\c1ccc2ncccc2c1` [RO4493940-000] here?
Its potency estimated from few doses is 1.5 µM.

What about the IC50 [5] of the same molecule?
Its IC50 is 2.88e-06 M.

And the IC50 [6]?
Its IC50 is 6.67e-08 M.

What does the source list for `COc1cc(Nc2ncc3c(C)nc(-c4cc5ccccc5[nH]4)n3n2)cc(OC)c1OC` [GW869516X]?
IC50 [5]: 1.97e-06 M; IC50 [6]: 8.51e-08 M

With `CCOC(=O)N1CCC(n2cnc(-c3ccc(F)cc3)c2-c2ccnc(N)n2)CC1` [SB-219952] as the molecule, how does the potency estimated from few doses ([10]; CATDS: 9.5517965767772696E-3) read?
Its potency estimated from few doses is 0.979 µM.

What does the source list for `COc1ccc(Nc2ncc(C#N)c(Nc3ccccc3C(N)=O)n2)cc1N1CCN(C)CC1.Cl` [GSK1558669A]?
potency estimated from few doses ([10]; CATDS: 6.40385177631159E-3): 1.14 µM; potency estimated from few doses ([11]; CATDS: 6.2092464562502302E-3): 1.38 µM; potency estimated from few doses ([1]; compound concentrations: 100 nM and 1000 nM (sheet 'Samples'), CATDS: 1.60153050048602E-2): 0.0579 µM; potency estimated from few doses ([2]; compound concentrations: 100 nM and 1000 nM (sheet 'Samples'), CATDS: 4.3913811824171201E-2): 0.0104 µM

Which results are given for `Cn1ncc2c(N)ncnc21` [SKF-18267]?
potency estimated from few doses [12]: 2.01 µM; potency estimated from few doses ([13]; CATDS: 4.3596889964012502E-3): 1.09 µM; potency estimated from few doses ([4]; CATDS: 7.7542498365532697E-3): 0.382 µM; potency estimated from few doses ([8]; CATDS: 3.42159578661501E-3): 2.09 µM; potency estimated from few doses [14]: 1.17 µM; potency estimated from few doses ([10]; CATDS: 4.5419231694641699E-3): 0.994 µM; potency estimated from few doses ([3]; compound concentrations: 100 nM and 1000 nM (sheet 'Samples'), CATDS: 4.8185865403999398E-3): 0.877 µM; potency estimated from few doses ([11]; CATDS: 4.4629455520233396E-3): 1.03 µM; potency estimated from few doses [15]: 0.943 µM; potency estimated from few doses ([1]; compound concentrations: 100 nM and 1000 nM (sheet 'Samples'), CATDS: 4.0015325722358502E-3): 1.34 µM; potency estimated from few doses ([16]; CATDS: 4.6001362310290703E-3): 0.967 µM; potency estimated from few doses [17]: 1.32 µM; potency estimated from few doses ([7]; compound concentrations: 100 nM and 1000 nM (sheet 'Samples'), CATDS: 3.42256468250394E-3): 2.08 µM; potency estimated from few doses ([18]; CATDS: 4.5729665408397397E-3): 0.979 µM; potency estimated from few doses [19]: 0.926 µM; potency estimated from few doses ([2]; compound concentrations: 100 nM and 1000 nM (sheet 'Samples'), CATDS: 4.2054880043609797E-3): 1.18 µM

How did the potency estimated from few doses ([13]; CATDS: 8.2432165271610295E-3) turn out when `O=C(O)C(F)(F)F.O=C(O)C(F)(F)F.O=c1[nH]ccc2nc(N[C@@H]3CCCNC3)nc(Nc3ccc(S(=O)(=O)N4CCOCC4)cc3)c12.O=c1[nH]ccc2nc(N[C@@H]3CCCNC3)nc(Nc3ccc(S(=O)(=O)N4CCOCC4)cc3)c12` [GSK2177277A] was run?
Its potency estimated from few doses is 0.514 µM.

And the potency estimated from few doses ([16]; CATDS: 6.3226356559210701E-3)?
The potency estimated from few doses was 1.69 µM.

And the potency estimated from few doses ([18]; CATDS: 6.2703295867196796E-3)?
Its potency estimated from few doses is 1.77 µM.
